Measured values: PubChem BioAssay AID624330 (Southern Research Specialized Biocontainment Screening …, 2012)
“And” between values parts separate entries of the source, which are not always exact repeats. Equal values may be shown once. The campaign covered roughly 340,000 compounds. About 2,100 (0.62%) were called active.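 How the source made its calls: active means first-screen hits whose inhibition reached a set limit at any dose in the follow-up dose series; inconclusive means inhibition above the set first-screen limit but never retested; inactive means the rest.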 Not all results are given here. Potency and affinity values are given separately.

Each molecule was assayed against Rac GTPase-activating protein 1 (Homo sapiens) (UniProt Q9H0H5) (assay: MgcRacGAP GTPase-activating activity inhibitors, confirmation, biochemical, ADP Hunter fluorescence, primary and confirmatory (AID 624330;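 further: fluorescence reports GDP produced by GAP-driven GTP hydrolysis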)). Conditions: MgcRacGAP-stimulated Rac1 GTP hydrolysis, at 30 µM, hits give high values, GST-tagged Rac1 F28L mutant substrate.
Rac GTPase-activating protein 1 (Homo sapiens), sequence (Q9H0H5 whole entry, looked up): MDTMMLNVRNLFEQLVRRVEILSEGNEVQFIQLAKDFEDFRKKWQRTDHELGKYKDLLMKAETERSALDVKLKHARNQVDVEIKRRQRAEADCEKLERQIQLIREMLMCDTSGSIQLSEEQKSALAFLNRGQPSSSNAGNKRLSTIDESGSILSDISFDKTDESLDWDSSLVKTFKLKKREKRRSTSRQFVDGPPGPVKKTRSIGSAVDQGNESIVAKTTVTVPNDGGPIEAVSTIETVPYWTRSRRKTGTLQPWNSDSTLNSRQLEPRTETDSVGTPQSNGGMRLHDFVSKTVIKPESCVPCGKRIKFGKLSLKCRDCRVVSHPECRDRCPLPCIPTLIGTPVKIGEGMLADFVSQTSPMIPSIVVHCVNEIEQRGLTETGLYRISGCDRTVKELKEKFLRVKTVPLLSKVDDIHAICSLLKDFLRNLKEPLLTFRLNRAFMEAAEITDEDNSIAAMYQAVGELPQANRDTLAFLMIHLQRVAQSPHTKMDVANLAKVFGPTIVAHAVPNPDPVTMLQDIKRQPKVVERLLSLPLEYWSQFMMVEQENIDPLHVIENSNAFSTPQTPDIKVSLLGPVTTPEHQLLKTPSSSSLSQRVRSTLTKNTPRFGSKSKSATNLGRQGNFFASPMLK

inhibition, inactive:
COc1ccc(CCC(=O)N2CCN(S(=O)(=O)c3ccc(OC)c([N+](=O)[O-])c3)CC2)cc1 14.3%
Cc1nc2ncnn2c(C)c1CCC(=O)NCCc1ccccc1 3.16%
Cc1ccc([N+](=O)[O-])c2c1C(N1CCCC1)C(C)(C)O2 (configuration not stated) 5.51%
N#Cc1ccccc1NC(=O)CN1CCN(Cc2ccccc2)CC1 -4.52%
COC(=O)c1ccc(C)c(-n2c(C)cc(C=O)c2C)c1 2.91%
COC(=O)N1CCN(c2ccc(Cl)c(Cl)c2)CC1 6.48%
CCOC(=O)N1CCN(c2ccc(Cl)c(Cl)c2)CC1 -6.41%
NC(=O)CN1CCN(c2cccc(Cl)c2)CC1 6.34%
Clc1cccc(N2CCN(CCCN3CCN(c4ccccc4)CC3)CC2)c1 7.52%
COc1ccc(NC(=O)c2ccc3ccccc3n2)cc1S(=O)(=O)N1CCCCC1 3.75%
O=C(O)C(O)Cc1c[nH]c2ccccc12 (configuration not stated) 5.43%
Cc1ccc(S(=O)(=O)Nc2ccccc2N=Cc2ccc([N+](=O)[O-])cc2[N+](=O)[O-])cc1 4.67%
COc1ccc2nc(NC(=O)CN3CCN(C)CC3)sc2c1 14.5%
CCOC(=O)N1CCN(CC(=O)Nc2nc3ccccc3s2)CC1 -4.03%
O=C(CN1CCN(Cc2ccccc2)CC1)Nc1nc2ccccc2s1 14%
CCOc1ccc2nc(NC(=O)CN3CCN(CC)CC3)sc2c1 5.24%
O=C(CN1CCN(c2ccccn2)CC1)Nc1nc2ccccc2s1 12.2%
CCCN1CCN(CC(=O)Nc2nc3ccccc3s2)CC1 12.4%
Cc1[nH]nc(N=CC2=C(O)CC(c3ccco3)CC2=O)c1-c1ccccc1 (configuration not stated) -2.48% and -0.93%
CNC(=O)c1cc(C(=O)c2ccc(F)cc2Cl)c[nH]1 4.17%
CC1CCCCC1NC(=O)C1CC=CCC1C(=O)O (configuration not stated) -1.3%
CCC1=C(OC(=O)N(CC)CC)N2C(=O)OC(=NCC(=O)OC)[C@]2(Cc2ccccc2)[C@H]2C1=CC[C@H]1C(=O)N(C)C(=O)[C@H]12 0.87%
S=C(NCCc1ccccc1)N1CCN(C(=S)NCCc2ccccc2)CC1 1.96%
CC1CCN(CC(=O)Nc2ccccc2C(=O)NC2CC2)CC1 3.3%
O=C(CN1CCN(S(=O)(=O)c2ccccc2)CC1)Nc1ccccc1C(=O)NC1CC1 4.29%
O=C(NC(=S)N1CCN(c2ccccc2)CC1)c1ccco1 5.3%
O=C(CN1CCN(c2ccc(F)cc2)CC1)Nc1ccccc1C(=O)NCCc1ccccc1 9.18%
O=C(NC(=S)N1CCN(c2ccc([N+](=O)[O-])cc2)CC1)c1ccco1 13.1%
O=C(CN1CCN(c2ccccc2)CC1)Nc1ccccc1C(=O)NCCc1ccccc1 15.8%
COc1ccc(N2CCN(C(=S)NCCc3ccccc3)CC2)cc1 5.11%
O=C1CN(C(=O)CNCc2ccc(Cl)cc2)c2ccccc2N1 31.7%
CCCC(C(=O)Nc1ccc(S(=O)(=O)N2CCOCC2)cc1)c1ccccc1 (configuration not stated) 4.26%
Cc1nn(C)c(C)c1NC(=O)CN1CCC(O)(c2ccc3c(c2)OCO3)CC1 2.97%
COc1ccccc1NC(=O)c1ccc2c(c1)CCN2S(C)(=O)=O 6.1%
CC(C)NC(=S)N/N=C1\CCCc2ccccc21 3.57%
Nc1nc(NC(=O)c2ccc(F)cc2)ns1 7.21%
Nc1nc(N)c2cc(CNc3ccc(Cl)c(Cl)c3)ccc2n1 14.7%
Cc1nc2ccc(N)cc2c(=O)n1Cc1ccc(Cl)cc1 4.23%
Cc1c(C(C)C[C@H](C)O)oc(=O)c2c1Oc1c(C)c(C(C)C[C@H](C)O)oc(=O)c1C2 (some centres not stated) 7.75%
CN1CCN(/N=C/c2ccc(N(C)c3ccccc3)cc2)CC1 27.2%
C(=N\N1CCN(Cc2ccccc2)CC1)/c1ccccc1 8.38%
CCOc1ccc(/C=N/N2CCN(Cc3ccccc3)CC2)cc1 -1.17%
CCN(CC)c1ccc(C=NN2CCCCCC2)cc1 -1.67%
CCN(CC)c1ccc(/C=N/N2CCN(c3ccccn3)CC2)cc1 13.5%
CN1CCN(/N=C/c2ccc(N(c3ccccc3)c3ccccc3)cc2)CC1 15.3%
CCOc1ccccc1/C=N/N1CCN(Cc2ccccc2)CC1 -6.47%
CCN(CC)c1ccc(/C=N\N2CCN(Cc3ccc(C)cc3)CC2)cc1 20.7%
COc1cccc(-c2nn(C)c3sc(C(=O)NCc4ccc(C)cc4)cc23)c1 5.17%
CCOC(=O)c1[nH]c(C)c(C(=O)OCC(=O)NCc2ccc(OC)c(OC)c2)c1C 1.24%
Cn1ncc2c(NCc3ccccc3)nc(NCCCO)nc21 8.06%
CC(C)CC(NC(=O)OC(C)(C)C)c1cn([C@@H](Cc2cc3ccccc3[nH]2)C(=O)N2CCN(C(=O)OC(C)(C)C)CC2)nn1 (some centres not stated) 9.06%
COC(=O)c1c(C)[nH]c(C(=O)OC(C)C(=O)N2CCOCC2)c1C (configuration not stated) 13.4%
O=C(COC(=O)CC12CC3CC(CC(C3)C1)C2)Nc1ncc(Cl)cc1Cl 3.82%
COc1ccc(C(=O)OCC(=O)N2CCN(C(=O)c3ccco3)CC2)cc1OC 0.19%
COc1ccc2c(c1)C(c1ccc(C)o1)=NNC(c1ccccc1)=N2 2.46%
CCC1=NN(C(=O)Cc2ccccc2)C(O)(c2ccncc2)C1 (configuration not stated) 5.64%
CCN(CC)c1ccc(/C=N/N2CCN(c3ccccc3OC)CC2)cc1 13%
CCN(Cc1ccccc1)c1ccc(/C=N/NC(=O)c2cccc(S(=O)(=O)N3CCOCC3)c2)cc1 9.77%
CCN(CC)c1ccc(/C=N/N2CCN(Cc3ccccc3)CC2)c(O)c1 25.7%
CCN(CC)c1ccc(/C=N/N2CCN(Cc3ccc(C)cc3)CC2)c(O)c1 15.3%
Cc1c(N(CC(=O)O)S(=O)(=O)c2ccccc2)c(=O)n(-c2ccccc2)n1C 11.2%
O=C(c1ccc(NS(=O)(=O)c2cccc3cccnc23)cc1)N1CCCCC1 -16.1%
CCOc1ccc(NC(=O)CN(C)C(=O)c2ccc(C)c(S(=O)(=O)N3CCCCC3)c2)cc1OCC 6.08%
O=[N+]([O-])c1ccc2[nH]c(O)c(N=NC(=S)NCC3CCCO3)c2c1 (configuration not stated) 9.66%
COc1cccc(NC(=O)C(=O)NCC2CCCN2S(=O)(=O)c2ccccc2)c1 (configuration not stated) 3.83%
CCc1ccccc1-n1nnnc1-c1cnccc1C(F)(F)F 4.03%
O=S(=O)(Cc1c(F)cccc1Cl)c1ncn[nH]1 5.34%
CN(C)c1ccc(CNn2cnnc2SCC(=O)NC(C)(C)C)cc1 14.5%
Cc1[nH]n(-c2cccc(Cl)c2)c(=O)c1-c1ccccc1 30.6%
Cc1[nH]n(-c2ccccc2)c(=O)c1-c1ccc(Cl)cc1 8.45%
COc1ccc([N+](=O)[O-])cc1N(CC(=O)N1CCN(Cc2ccccc2)CC1)S(C)(=O)=O 6.86%
COc1ccc(OC)c(NC(=O)COC(=O)CCCN2C(=O)c3ccccc3C2=O)c1 3.2%
C[C@@H]1COC(=O)CCC/C=C\C[C@@H](CC(=O)N(CCO)Cc2ccccc2)C(=O)N1 4.52%
COc1ccc(-c2cc3ccccc3n2CC(O)CN2CCC(C)CC2)cc1 (configuration not stated) 9.85%
COc1ccc(-c2cc3ccccc3n2CC(O)CN2CCOCC2)cc1 (configuration not stated) 4.64%
COc1ccc(C(=O)N/C(=C\c2ccc(-c3cccc([N+](=O)[O-])c3)o2)C(=O)NCCCN2CCOCC2)cc1 -23.2%
Cc1cccc(C)c1NC(=O)Cn1nnc(-c2ccc(N3CCOCC3)cc2)n1 3.65%
Cc1nc(N2CCN(c3ccccc3F)CC2)[nH]c(=O)c1C 6.5%
Cc1c(C(=O)N(Cc2ccncc2)CC2CCCO2)oc2c(F)cccc12 (configuration not stated) 5.69%
COc1cc(C=O)ccc1OC(=O)c1cccnc1 7.23%
COc1cc(C=O)ccc1OC(=O)c1ccncc1 14.9%
COc1cc(/C=N/n2cnnc2)ccc1OC(=O)c1ccco1 16.6%
COc1cc(/C=N/NC(=O)c2ccncc2)ccc1OC(=O)c1cc(OC)c(OC)c(OC)c1 16.1%
COc1cc(CC(=O)OCc2cccc([N+](=O)[O-])c2)cc(OC)c1OC 2.78%
CCCCCC(=O)Nc1ccc(N2CCN(C(=O)CCC)CC2)cc1 -1.29%
CCOC(=O)C1(Cc2cccc(OC)c2)CCN(CC(O)CO)CC1 (configuration not stated) -0.09%
CCOc1ccc(-c2nc3c(s2)CCc2onc(-c4ccc(OC)cc4)c2-3)cc1 1.06%
O=S(=O)(c1ccccc1Cl)N1CCCC1c1nc(-c2cccc(Cl)c2)no1 (configuration not stated) 2.74%
C[C@@H](C(=O)OCC(=O)NCCc1ccc(S(N)(=O)=O)cc1)N1C(=O)C2CCCCC2C1=O (some centres not stated) -3.1%
CCCn1c(=S)[nH]c2cc(Cl)ccc21 9.71%
COc1ccc2c(c1)-c1c(sn(-c3ccccc3)c1=S)C(C)(C)N2 18.2%
COc1ccc(-n2sc3c(c2=S)-c2cc(OC)ccc2NC3(C)C)cc1 -3.29%
